Columns and labels:
[1] = biological target: T1, Inhibitor of nuclear factor kappa-B kinase subunit epsilon (Homo sapiens) (UniProt Q14164); settings: at 1 µM;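 note: reported values are averaged percent inhibition figures against human IKKε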
T1 sequence (whole entry): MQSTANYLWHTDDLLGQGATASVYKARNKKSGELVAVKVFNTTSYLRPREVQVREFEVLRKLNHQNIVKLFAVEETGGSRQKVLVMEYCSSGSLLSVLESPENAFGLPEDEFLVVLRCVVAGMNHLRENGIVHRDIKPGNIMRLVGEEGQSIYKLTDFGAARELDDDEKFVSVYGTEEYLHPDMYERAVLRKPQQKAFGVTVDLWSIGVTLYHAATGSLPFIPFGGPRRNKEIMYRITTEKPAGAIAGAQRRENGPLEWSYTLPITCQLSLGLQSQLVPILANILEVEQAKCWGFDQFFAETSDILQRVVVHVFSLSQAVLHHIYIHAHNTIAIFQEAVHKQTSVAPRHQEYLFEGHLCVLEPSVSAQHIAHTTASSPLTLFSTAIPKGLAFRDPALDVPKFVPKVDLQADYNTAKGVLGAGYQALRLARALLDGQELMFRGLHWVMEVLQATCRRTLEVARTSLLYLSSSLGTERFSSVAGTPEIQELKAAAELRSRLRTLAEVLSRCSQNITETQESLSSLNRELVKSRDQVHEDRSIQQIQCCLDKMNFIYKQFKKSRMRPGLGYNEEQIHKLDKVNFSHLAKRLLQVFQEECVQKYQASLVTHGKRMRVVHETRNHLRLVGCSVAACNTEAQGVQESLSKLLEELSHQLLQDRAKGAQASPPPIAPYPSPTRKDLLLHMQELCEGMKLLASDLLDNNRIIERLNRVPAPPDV

[2] = biological target: T2, Serine/threonine-protein kinase Nek1 (Homo sapiens) (UniProt Q96PY6); settings: at 0.1 µM
T2 sequence (whole entry): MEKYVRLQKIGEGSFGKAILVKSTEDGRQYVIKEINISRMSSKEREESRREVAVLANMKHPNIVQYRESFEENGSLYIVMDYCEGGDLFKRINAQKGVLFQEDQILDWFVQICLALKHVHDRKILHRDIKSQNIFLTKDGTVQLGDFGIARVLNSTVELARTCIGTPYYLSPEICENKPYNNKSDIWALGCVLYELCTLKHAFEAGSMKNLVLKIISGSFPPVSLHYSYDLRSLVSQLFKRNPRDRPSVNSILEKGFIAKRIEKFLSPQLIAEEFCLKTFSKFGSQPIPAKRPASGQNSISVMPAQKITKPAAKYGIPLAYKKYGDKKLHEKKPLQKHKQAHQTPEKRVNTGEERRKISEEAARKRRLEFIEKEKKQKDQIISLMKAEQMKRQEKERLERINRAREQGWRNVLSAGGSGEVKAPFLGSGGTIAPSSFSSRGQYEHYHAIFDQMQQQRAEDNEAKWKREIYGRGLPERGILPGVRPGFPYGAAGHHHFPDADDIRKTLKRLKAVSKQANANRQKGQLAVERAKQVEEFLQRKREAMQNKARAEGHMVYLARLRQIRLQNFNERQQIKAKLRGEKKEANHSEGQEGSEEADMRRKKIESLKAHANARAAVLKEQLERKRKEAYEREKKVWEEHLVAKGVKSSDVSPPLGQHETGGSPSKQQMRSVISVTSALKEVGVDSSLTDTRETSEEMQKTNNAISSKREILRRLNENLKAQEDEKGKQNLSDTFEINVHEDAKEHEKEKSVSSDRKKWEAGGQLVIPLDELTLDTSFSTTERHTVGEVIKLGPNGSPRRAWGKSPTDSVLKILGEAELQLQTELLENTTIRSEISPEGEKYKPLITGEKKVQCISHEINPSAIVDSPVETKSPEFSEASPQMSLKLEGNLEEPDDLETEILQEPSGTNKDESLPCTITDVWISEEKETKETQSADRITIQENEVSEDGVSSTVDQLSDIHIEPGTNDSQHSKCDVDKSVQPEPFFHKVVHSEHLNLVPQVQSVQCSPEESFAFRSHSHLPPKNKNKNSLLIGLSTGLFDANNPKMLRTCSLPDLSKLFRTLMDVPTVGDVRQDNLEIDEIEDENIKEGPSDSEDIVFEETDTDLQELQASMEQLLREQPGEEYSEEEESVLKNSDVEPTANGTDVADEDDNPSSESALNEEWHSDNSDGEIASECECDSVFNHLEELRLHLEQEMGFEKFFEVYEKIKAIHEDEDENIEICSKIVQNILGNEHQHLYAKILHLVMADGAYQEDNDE

[3] = biological target: T2, Serine/threonine-protein kinase Nek1 (Homo sapiens); settings: at 1 µM
[4] = biological target: T3, Serine/threonine-protein kinase Nek2 (Homo sapiens) (UniProt P51955); settings: at 0.1 µM
T3 sequence (whole entry): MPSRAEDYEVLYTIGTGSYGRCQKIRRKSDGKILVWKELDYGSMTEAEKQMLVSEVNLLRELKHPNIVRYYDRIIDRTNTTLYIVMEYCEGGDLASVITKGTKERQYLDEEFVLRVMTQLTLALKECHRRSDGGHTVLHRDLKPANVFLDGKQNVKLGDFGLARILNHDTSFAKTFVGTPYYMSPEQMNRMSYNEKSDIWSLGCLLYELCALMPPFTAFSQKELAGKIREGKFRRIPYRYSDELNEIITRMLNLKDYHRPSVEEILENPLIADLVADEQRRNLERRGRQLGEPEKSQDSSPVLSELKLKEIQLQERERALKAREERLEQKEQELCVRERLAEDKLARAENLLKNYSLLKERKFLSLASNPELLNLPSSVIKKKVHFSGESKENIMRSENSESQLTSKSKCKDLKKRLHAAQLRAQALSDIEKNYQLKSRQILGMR

[5] = biological target: T3, Serine/threonine-protein kinase Nek2 (Homo sapiens); settings: at 1 µM
[6] = biological target: Serine/threonine-protein kinase Nek6 (Homo sapiens) (UniProt Q9HC98); settings: at 0.1 µM
[7] = biological target: Serine/threonine-protein kinase Nek6 (Homo sapiens) (UniProt Q9HC98); settings: at 1 µM
[8] = biological target: Serine/threonine-protein kinase Nek7 (Homo sapiens) (UniProt Q8TDX7); settings: at 0.1 µM
[9] = biological target: Serine/threonine-protein kinase Nek7 (Homo sapiens) (UniProt Q8TDX7); settings: at 1 µM
[10] = biological target: T4, Serine/threonine-protein kinase Nek9 (Homo sapiens) (UniProt Q8TD19); settings: at 0.1 µM
T4 sequence (whole entry): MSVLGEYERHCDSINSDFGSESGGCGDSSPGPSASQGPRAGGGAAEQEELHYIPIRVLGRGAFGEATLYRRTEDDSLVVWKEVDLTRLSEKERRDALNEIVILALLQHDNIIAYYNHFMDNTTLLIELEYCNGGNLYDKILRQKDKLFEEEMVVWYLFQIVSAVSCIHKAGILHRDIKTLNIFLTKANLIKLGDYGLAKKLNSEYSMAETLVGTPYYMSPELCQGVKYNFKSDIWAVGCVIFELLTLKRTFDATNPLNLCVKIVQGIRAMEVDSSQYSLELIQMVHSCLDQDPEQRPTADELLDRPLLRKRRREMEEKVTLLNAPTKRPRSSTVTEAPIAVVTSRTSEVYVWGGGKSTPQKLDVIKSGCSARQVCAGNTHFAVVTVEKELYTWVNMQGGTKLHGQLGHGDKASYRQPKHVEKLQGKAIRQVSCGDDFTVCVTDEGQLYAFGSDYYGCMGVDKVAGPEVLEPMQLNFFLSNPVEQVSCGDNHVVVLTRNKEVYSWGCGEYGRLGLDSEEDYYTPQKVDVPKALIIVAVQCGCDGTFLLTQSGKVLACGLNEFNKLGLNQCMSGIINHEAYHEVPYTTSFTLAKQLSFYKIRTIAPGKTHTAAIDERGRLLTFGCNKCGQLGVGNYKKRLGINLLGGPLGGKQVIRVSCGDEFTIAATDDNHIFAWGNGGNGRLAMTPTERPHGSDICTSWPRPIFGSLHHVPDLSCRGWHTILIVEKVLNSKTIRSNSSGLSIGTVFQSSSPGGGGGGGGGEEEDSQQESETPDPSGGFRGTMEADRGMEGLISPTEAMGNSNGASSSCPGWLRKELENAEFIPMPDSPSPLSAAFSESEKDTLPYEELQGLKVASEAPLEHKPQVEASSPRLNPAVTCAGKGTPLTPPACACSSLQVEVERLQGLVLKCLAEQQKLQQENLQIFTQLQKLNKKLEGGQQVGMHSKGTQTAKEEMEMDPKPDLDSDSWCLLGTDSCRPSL

[11] = biological target: T4, Serine/threonine-protein kinase Nek9 (Homo sapiens); settings: at 1 µM
[12] = biological target: Serine/threonine-protein kinase PLK1 (Homo sapiens) (UniProt P53350); settings: at 0.1 µM
[13] = biological target: Serine/threonine-protein kinase PLK1 (Homo sapiens) (UniProt P53350); settings: at 1 µM
[14] = biological target: T5, Dual specificity protein kinase TTK (Homo sapiens) (UniProt P33981); settings: at 0.1 µM
T5 sequence (whole entry): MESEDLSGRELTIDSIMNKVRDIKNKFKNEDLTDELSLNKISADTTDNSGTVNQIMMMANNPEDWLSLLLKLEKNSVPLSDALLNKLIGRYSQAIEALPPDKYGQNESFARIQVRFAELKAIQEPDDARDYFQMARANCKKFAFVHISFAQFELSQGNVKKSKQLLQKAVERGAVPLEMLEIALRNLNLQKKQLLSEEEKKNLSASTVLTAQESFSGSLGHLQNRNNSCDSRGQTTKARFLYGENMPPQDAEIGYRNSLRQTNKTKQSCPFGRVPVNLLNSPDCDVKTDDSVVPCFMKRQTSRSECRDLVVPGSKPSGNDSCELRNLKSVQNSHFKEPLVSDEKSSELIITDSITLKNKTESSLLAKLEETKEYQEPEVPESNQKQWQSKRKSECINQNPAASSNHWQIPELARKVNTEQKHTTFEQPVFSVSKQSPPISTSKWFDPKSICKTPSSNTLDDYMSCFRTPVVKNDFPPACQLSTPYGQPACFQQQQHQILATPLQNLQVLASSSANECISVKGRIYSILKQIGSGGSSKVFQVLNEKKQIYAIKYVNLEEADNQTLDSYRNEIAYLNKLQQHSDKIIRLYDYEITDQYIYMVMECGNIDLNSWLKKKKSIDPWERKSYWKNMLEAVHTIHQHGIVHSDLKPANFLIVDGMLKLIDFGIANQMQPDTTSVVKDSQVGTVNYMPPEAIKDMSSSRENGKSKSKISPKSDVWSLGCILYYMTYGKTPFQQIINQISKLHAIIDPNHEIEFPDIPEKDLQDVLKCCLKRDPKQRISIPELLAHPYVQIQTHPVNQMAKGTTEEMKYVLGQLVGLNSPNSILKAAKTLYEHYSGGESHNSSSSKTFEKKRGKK

[15] = tested on: T6, Receptor-type tyrosine-protein kinase FLT3 (Homo sapiens), P36888 [D835Y]; settings: at 1 µM
T6 sequence (whole entry): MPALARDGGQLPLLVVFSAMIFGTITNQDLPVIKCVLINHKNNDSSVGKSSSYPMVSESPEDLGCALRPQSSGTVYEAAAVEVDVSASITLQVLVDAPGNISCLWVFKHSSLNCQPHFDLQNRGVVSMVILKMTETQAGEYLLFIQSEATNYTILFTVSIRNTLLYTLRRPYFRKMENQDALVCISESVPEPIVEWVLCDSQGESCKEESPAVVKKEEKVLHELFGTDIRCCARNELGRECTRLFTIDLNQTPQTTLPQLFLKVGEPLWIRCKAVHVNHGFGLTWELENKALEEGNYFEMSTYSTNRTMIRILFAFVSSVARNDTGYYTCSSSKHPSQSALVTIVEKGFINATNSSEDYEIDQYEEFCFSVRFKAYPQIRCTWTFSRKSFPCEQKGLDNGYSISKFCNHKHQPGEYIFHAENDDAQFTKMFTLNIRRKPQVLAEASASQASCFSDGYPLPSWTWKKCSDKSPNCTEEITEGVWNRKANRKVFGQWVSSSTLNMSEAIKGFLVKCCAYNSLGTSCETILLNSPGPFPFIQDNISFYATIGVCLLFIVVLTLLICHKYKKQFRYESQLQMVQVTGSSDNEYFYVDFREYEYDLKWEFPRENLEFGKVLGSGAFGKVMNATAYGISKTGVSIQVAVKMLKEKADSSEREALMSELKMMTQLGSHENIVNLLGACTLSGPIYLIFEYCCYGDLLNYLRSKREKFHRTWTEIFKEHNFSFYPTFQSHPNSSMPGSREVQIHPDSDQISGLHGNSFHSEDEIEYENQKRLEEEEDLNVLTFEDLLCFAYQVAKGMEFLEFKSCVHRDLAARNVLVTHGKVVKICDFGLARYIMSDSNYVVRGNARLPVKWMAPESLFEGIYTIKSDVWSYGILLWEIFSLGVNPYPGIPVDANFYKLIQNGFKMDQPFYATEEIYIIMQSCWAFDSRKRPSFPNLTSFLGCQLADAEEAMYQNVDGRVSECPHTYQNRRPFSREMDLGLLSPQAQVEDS

[16] = biological target: Vascular endothelial growth factor receptor 3 (Homo sapiens) (UniProt P35916); settings: at 0.1 µM
[17] = biological target: Vascular endothelial growth factor receptor 3 (Homo sapiens) (UniProt P35916); settings: at 1 µM
[18] = biological target: Macrophage colony-stimulating factor 1 receptor (Homo sapiens) (UniProt P07333); settings: at 0.1 µM
[19] = biological target: Macrophage colony-stimulating factor 1 receptor (Homo sapiens) (UniProt P07333); settings: at 1 µM
[20] = biological target: Tyrosine-protein kinase Fyn (Homo sapiens) (UniProt P06241); settings: at 0.1 µM
Chain of Tyrosine-protein kinase Fyn (Homo sapiens) (P06241 2-537 limits assumed): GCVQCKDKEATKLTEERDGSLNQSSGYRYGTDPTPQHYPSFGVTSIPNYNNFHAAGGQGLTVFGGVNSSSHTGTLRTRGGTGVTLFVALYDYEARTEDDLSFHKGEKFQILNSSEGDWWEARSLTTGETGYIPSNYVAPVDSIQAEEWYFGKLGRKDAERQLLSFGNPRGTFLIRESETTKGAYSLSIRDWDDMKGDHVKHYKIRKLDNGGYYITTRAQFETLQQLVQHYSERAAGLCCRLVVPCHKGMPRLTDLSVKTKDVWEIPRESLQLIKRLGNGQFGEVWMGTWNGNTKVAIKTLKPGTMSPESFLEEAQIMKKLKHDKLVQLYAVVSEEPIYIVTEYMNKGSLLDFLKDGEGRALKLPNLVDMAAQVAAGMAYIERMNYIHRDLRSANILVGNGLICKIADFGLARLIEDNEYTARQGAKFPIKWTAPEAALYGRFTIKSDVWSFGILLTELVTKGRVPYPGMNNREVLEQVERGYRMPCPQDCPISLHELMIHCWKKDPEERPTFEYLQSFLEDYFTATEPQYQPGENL

Chain of Serine/threonine-protein kinase Nek7 (Homo sapiens) (Q8TDX7 whole entry, looked up): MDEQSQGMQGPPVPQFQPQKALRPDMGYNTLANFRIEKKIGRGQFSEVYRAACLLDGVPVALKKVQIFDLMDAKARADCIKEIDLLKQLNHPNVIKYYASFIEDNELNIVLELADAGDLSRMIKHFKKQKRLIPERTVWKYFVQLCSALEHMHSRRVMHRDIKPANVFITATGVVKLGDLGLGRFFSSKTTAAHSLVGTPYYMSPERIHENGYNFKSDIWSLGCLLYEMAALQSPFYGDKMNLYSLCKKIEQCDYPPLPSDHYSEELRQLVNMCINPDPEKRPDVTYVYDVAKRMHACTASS
Chain of Vascular endothelial growth factor receptor 3 (Homo sapiens) (P35916 whole entry): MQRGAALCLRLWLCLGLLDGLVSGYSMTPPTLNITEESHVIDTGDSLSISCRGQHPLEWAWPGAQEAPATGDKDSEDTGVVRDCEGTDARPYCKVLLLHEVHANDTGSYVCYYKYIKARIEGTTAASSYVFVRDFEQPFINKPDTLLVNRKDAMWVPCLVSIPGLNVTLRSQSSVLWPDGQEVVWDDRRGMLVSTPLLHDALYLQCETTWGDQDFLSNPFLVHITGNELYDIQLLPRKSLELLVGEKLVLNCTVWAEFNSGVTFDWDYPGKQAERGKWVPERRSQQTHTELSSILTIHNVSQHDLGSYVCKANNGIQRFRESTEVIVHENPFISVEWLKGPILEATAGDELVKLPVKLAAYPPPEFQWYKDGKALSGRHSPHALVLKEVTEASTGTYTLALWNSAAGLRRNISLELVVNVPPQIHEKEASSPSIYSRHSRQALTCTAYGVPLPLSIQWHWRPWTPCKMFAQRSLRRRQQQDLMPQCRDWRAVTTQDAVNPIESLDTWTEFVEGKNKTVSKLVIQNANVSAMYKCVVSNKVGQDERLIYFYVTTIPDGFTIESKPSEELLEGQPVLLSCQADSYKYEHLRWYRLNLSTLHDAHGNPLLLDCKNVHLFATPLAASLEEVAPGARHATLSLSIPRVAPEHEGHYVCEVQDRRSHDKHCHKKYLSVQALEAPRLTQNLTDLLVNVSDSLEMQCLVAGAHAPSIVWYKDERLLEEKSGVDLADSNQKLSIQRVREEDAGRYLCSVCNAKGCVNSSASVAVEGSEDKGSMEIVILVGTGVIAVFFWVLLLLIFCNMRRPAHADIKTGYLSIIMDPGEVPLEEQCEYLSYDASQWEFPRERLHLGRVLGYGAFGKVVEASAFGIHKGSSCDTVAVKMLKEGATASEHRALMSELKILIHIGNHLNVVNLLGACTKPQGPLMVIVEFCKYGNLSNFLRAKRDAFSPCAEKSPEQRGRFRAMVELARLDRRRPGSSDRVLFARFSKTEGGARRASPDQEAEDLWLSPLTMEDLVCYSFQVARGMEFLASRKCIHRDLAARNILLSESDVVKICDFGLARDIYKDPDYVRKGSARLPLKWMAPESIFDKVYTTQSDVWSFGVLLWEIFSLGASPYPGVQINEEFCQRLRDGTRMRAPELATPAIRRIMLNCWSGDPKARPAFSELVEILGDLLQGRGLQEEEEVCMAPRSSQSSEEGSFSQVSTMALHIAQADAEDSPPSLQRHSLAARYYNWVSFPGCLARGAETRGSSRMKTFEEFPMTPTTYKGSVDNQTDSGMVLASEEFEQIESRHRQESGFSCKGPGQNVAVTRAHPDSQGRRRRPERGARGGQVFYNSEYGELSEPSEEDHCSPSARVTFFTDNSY
Chain of Serine/threonine-protein kinase Nek6 (Homo sapiens) (Q9HC98 whole entry): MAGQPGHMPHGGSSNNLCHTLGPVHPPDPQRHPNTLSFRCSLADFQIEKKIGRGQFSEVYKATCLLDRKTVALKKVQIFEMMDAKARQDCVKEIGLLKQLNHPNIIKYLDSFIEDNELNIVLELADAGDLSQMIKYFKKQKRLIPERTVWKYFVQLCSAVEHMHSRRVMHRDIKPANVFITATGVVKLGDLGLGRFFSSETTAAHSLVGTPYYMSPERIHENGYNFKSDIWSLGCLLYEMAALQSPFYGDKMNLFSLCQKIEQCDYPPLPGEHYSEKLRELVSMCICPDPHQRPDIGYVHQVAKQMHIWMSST
Chain of Serine/threonine-protein kinase PLK1 (Homo sapiens) (P53350 whole entry): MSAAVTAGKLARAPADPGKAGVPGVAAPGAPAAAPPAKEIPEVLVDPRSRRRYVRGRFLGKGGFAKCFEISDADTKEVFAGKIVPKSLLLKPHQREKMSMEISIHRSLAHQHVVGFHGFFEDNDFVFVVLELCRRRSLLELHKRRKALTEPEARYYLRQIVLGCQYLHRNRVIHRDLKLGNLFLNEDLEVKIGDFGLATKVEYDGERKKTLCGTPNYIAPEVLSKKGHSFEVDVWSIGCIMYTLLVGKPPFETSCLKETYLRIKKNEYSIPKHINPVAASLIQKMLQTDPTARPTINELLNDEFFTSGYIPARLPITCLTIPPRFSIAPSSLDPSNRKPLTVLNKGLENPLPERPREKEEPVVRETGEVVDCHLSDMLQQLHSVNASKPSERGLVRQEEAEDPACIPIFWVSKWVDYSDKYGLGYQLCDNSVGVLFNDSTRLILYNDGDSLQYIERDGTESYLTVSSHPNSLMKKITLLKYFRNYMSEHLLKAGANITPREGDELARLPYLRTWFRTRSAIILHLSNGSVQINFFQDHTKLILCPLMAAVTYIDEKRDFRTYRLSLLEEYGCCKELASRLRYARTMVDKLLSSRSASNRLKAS
Chain of Macrophage colony-stimulating factor 1 receptor (Homo sapiens) (P07333 whole entry): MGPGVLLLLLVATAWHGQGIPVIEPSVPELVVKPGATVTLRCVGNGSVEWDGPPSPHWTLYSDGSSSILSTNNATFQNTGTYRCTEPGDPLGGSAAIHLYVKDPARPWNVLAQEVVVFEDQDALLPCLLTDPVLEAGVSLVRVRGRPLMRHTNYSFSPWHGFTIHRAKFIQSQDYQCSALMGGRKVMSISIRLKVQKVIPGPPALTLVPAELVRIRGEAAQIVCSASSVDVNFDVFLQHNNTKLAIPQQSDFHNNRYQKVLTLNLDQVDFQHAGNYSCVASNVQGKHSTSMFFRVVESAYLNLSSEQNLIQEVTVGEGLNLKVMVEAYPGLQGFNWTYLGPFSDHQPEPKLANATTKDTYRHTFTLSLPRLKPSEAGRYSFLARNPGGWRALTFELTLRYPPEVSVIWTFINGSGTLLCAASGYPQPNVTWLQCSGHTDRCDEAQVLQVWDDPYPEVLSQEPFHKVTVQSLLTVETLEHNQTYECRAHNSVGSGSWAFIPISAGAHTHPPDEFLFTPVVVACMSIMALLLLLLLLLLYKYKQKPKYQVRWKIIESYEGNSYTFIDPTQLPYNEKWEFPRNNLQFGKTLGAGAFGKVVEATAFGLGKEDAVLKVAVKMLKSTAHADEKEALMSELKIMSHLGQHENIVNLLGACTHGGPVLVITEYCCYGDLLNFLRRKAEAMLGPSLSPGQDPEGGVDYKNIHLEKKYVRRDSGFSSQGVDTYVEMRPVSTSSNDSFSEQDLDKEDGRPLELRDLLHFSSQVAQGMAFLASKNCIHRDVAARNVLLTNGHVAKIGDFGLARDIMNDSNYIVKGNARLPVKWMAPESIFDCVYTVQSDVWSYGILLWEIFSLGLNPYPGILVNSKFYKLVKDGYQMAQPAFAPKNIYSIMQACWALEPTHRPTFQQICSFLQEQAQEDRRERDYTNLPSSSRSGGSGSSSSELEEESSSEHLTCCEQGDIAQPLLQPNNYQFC

| SMILES | inhibition [1] | inhibition [2] | inhibition [3] | inhibition [4] | inhibition [5] | inhibition [6] | inhibition [7] | inhibition [8] | inhibition [9] | inhibition [10] | inhibition [11] | inhibition [12] | inhibition [13] | inhibition [14] | inhibition [15] | inhibition [16] | inhibition [17] | inhibition [18] | inhibition [19] | inhibition [20] |
| --- | --- | --- | --- | --- | --- | --- | --- | --- | --- | --- | --- | --- | --- | --- | --- | --- | --- | --- | --- | --- |
| COC(=O)Nc1nc2ccc(S(=O)(=O)c3ccc(NC(=O)Nc4cc(C(F)(F)F)ccc4F)cc3)cc2[nH]1 | 4.2% | 2.08% | 1.85% | 3.76% | 4.26% | 4.42% | -3.58% | 2.46% | 2.19% | 2.21% | 7.16% | 3.83% | 2.15% | 5.04% | 7.26% | 0.23% | 0.36% | -1.07% | 2.06% | 1.02% |
| Nc1nc(-c2cccc(Cl)c2)c(-c2ccc3ncccc3n2)s1 | 8.93% | 2.49% | 6.68% | 5.95% | 4.63% | 3.94% | 6.59% | 1.99% | 4.09% | 6.55% | 12.5% | 3.47% | 4.49% | 14% | 0.82% | 0.27% | 9.77% | 1.82% | 2.3% | 4.49% |
| CNC(=O)c1cncc(/C=C/c2ccccc2Cl)c1 | 2.69% | -0.35% | 1.83% | -0.6% | -0.78% | 1.4% | 5.65% | -1.23% | -1.28% | 1.21% | 3.22% | -0.94% | -0.72% | 1.16% | 7.46% | 15.2% | 13.6% | 3.45% | 4.05% | 2.42% |
